# In PubChem BioAssay (Tox21):
# Values without a mark were called inactive. Active and inactive are the calls of the source. Calls come from the whole dose curve; as a rule, active = well fitted curve in the direction sought with a large enough effect in the repeat runs; inconclusive = weak or mixed curves; inactive = flat fitted curve, though single readings scatter. Non-standard residues stand in square brackets, D forms with d. Residues, ends and D or L forms follow the SMILES beside them. *: point of attachment. Sta = CC(C)C[C@H](N)[C@@H](O)CC(=O)O; Isovaleryl = CC(C)CC(=O)*
# Experiment: qHTS assay to test for compound auto fluorescence at 590 nm (red) in HepG2 cells (AID 720674)
# Conditions: HepG2 autofluorescence, red 540/590 nm, 1 h; series mostly up to 91.3 µM
# Excerpt: U.S. Tox21 Program National Center for Advancing Translational Sciences [NCATS] NIH Chemical Genomics Center [NCGC] U.S. Environmental Protection Agency [EPA] National Institutes of Environmental Health Sciences [NIEHS] National Toxicology Program [NTP] U.S. Food and Drug Administration [FDA] Tox21 Assay Overview: Compound auto fluorescence often interferes with screening of the compound library against various biological targets and signaling pathways. Some of these compounds may have fluorophoric properties. Such properties may interfere with the assay outputs resulting in false positives and/or negatives. To decrease such complications and ensure the compound activities are relevant in terms of biological response, the Tox21 10K compound library was screened for auto fluorescence. From the fluorophores used as reporter signals in our screening assays, the auto fluorescence equivalencies of compounds against three fluorophores have been evaluated: Triamterene, Fluorescein and Rose Bengal sodium for blue, green and red fluorescence, respectively. The fluorescence intensities were measured using Excitation/Emission wavelengths at 405/460nm, 485/535nm and 540/590nm for blue, green and red labels, respectively. This assay includes the red fluorescence data.
# Tox21 Assay Protocol Summary: 2,000 HepG2 cells in 5 uL of culture medium (MEM containing 10% FBS) per well were dispensed into black wall/clear bottom 1536-well plates using a Multidrop Combi Dispenser (ThermoFisher Scientific, Waltham, MA). The assay plates were incubated overnight at 37 C to allow cell attachment to the well bottom, followed by the transfer of 23 nL compound or DMSO vehicle by a pintool work station (Kalypsys , San Diego, CA). After the assay plates were incubated for 1 hr at 37 C and 5% CO2, fluorescence intensities in the assay plates were measured by an Envision (PerkinElmer, Shelton, CT) plate reader using three labels for measuring blue, green and red fluorescence at […] 460, 535 and 590 nm respectively.
# % is set by controls: 0 for no effect and ±100 for the full control effect.
SMILES,outcome,"fluorescence, relative to Rose Bengal"
O=c1c(O)c(O)c1=O,inactive,
CC(O)CCCCn1c(=O)c2c(ncn2C)n(C)c1=O (stereo not given),inactive,
CC(C)C(C)C,inactive,
C=CCON/C(CCC)=C1\C(=O)CC(C)(C)C(C(=O)OC)=C1O,inactive,
CCOC(=O)COc1ccc2c(C)c(CCN(CC)CC)c(=O)oc2c1Cl,inactive,
CCOC(=O)CC,inactive,
CC(C)(C)c1ccc(N)cc1,inactive,
CC(=O)SC[C@@H](C)C(=O)N1CCC[C@H]1C(=O)N[C@@H](Cc1ccccc1)C(=O)O,inactive,
CCCCCCCCCCCBr,inactive,
C[n+]1ccccc1/C=N/O,,0.247% [at 18.6 µM]
Cc1nnc(C(=O)NC(C)(C)c2nc(C(=O)NCc3ccc(F)cc3)c(O)c(=O)n2C)o1,inactive,
CCCCCCCCC1CO1 (stereo not given),inactive,
CN(C)CCc1c[nH]c2ccc(C[C@H]3COC(=O)N3)cc12,inactive,
Cc1ccc(S(=O)(=O)NC(=O)NN2CC3CCCC3C2)cc1 (stereo not given),,0.0207% [at 18.6 µM]
CC(C)(Sc1cc(C(C)(C)C)c(O)c(C(C)(C)C)c1)Sc1cc(C(C)(C)C)c(O)c(C(C)(C)C)c1,,0.757% [at 18.6 µM]
COCCCOc1cc(C[C@@H](C[C@H](N)[C@@H](O)C[C@H](C(=O)NCC(C)(C)C(N)=O)C(C)C)C(C)C)ccc1OC,inactive,
O=Cc1ccc(C(=O)O)cc1,inactive,
CCOC(=O)c1ccc(N(C)C)cc1,inactive,
O=CN1CCCCC1,inactive,
CCCOc1ccc(C(=O)OCCN(CC)CC)cc1N,inactive,

SMILES,outcome,"fluorescence, relative to Rose Bengal"
CCCCS,inactive,
CC(C)=CCC/C(C)=C\C#N,inactive,
CCCCCCCC(=O)N(C)C,inactive,
COc1cc(OC)cc(OC)c1,inactive,
O=P(O)(O)C(O)(Cc1cccnc1)P(=O)(O)O,inactive,
Cc1ccc(N)nc1,inactive,
Cc1cc(N)no1,inactive,
CCO/C=C1\N=C(c2ccccc2)OC1=O,inactive,
CC(C)C[P+](C)(CC(C)C)CC(C)C,inactive,
COc1ccc(Cl)cc1C,inactive,
CC(C)CC(=O)N[C@H](C(=O)N[C@H](C(=O)N[C@@H](CC(C)C)[C@@H](O)CC(=O)N[C@@H](C)C(=O)N[C@@H](CC(C)C)[C@@H](O)CC(=O)O)C(C)C)C(C)C (Isovaleryl-VV[Sta]A[Sta]-OH),inactive,
CC(C)(C)C(=O)NCCCC(=O)O,inactive,
CC(O)C(CO)C(C)O (stereo not given),inactive,
CN(C)CCCN(C)C,,-1.07% [at 3.72 µM]
C[Si](C)(C)O[Si](O)(O)O,inactive,
C/C=C/C(=O)CCCC,inactive,
CCO[Si](CC(C)C)(OCC)OCC,inactive,
O=C(c1ccccc1)c1cccc(O)c1,inactive,
CCC(=O)OCCOc1ccccc1,inactive,
CC1(C)C(=O)C(C)(C)C1=O,inactive,
